Screens as filed in PubChem BioAssay.
Pf apPOL block = Pf-apPOL DNA polymerase inhibition. Recombinant Pf-apPOL, molecular beacon fluorescence, 1.5 h. inhibition, % at 10 µM. 0.25% of 210,000 active
mHTT-CaM PPI inh = inhibitors of human mutant huntingtin-calmodulin interaction; P42858; AlphaScreen His-mHTT/GST-CaM binding, luminescence; inhibition, % at 15 µM; 3.6% of 190,000 active;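 further: 0% = both proteins with DMSO and 100% = one protein alone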
Target sequence (P42858 whole entry, looked up, stated change not applied): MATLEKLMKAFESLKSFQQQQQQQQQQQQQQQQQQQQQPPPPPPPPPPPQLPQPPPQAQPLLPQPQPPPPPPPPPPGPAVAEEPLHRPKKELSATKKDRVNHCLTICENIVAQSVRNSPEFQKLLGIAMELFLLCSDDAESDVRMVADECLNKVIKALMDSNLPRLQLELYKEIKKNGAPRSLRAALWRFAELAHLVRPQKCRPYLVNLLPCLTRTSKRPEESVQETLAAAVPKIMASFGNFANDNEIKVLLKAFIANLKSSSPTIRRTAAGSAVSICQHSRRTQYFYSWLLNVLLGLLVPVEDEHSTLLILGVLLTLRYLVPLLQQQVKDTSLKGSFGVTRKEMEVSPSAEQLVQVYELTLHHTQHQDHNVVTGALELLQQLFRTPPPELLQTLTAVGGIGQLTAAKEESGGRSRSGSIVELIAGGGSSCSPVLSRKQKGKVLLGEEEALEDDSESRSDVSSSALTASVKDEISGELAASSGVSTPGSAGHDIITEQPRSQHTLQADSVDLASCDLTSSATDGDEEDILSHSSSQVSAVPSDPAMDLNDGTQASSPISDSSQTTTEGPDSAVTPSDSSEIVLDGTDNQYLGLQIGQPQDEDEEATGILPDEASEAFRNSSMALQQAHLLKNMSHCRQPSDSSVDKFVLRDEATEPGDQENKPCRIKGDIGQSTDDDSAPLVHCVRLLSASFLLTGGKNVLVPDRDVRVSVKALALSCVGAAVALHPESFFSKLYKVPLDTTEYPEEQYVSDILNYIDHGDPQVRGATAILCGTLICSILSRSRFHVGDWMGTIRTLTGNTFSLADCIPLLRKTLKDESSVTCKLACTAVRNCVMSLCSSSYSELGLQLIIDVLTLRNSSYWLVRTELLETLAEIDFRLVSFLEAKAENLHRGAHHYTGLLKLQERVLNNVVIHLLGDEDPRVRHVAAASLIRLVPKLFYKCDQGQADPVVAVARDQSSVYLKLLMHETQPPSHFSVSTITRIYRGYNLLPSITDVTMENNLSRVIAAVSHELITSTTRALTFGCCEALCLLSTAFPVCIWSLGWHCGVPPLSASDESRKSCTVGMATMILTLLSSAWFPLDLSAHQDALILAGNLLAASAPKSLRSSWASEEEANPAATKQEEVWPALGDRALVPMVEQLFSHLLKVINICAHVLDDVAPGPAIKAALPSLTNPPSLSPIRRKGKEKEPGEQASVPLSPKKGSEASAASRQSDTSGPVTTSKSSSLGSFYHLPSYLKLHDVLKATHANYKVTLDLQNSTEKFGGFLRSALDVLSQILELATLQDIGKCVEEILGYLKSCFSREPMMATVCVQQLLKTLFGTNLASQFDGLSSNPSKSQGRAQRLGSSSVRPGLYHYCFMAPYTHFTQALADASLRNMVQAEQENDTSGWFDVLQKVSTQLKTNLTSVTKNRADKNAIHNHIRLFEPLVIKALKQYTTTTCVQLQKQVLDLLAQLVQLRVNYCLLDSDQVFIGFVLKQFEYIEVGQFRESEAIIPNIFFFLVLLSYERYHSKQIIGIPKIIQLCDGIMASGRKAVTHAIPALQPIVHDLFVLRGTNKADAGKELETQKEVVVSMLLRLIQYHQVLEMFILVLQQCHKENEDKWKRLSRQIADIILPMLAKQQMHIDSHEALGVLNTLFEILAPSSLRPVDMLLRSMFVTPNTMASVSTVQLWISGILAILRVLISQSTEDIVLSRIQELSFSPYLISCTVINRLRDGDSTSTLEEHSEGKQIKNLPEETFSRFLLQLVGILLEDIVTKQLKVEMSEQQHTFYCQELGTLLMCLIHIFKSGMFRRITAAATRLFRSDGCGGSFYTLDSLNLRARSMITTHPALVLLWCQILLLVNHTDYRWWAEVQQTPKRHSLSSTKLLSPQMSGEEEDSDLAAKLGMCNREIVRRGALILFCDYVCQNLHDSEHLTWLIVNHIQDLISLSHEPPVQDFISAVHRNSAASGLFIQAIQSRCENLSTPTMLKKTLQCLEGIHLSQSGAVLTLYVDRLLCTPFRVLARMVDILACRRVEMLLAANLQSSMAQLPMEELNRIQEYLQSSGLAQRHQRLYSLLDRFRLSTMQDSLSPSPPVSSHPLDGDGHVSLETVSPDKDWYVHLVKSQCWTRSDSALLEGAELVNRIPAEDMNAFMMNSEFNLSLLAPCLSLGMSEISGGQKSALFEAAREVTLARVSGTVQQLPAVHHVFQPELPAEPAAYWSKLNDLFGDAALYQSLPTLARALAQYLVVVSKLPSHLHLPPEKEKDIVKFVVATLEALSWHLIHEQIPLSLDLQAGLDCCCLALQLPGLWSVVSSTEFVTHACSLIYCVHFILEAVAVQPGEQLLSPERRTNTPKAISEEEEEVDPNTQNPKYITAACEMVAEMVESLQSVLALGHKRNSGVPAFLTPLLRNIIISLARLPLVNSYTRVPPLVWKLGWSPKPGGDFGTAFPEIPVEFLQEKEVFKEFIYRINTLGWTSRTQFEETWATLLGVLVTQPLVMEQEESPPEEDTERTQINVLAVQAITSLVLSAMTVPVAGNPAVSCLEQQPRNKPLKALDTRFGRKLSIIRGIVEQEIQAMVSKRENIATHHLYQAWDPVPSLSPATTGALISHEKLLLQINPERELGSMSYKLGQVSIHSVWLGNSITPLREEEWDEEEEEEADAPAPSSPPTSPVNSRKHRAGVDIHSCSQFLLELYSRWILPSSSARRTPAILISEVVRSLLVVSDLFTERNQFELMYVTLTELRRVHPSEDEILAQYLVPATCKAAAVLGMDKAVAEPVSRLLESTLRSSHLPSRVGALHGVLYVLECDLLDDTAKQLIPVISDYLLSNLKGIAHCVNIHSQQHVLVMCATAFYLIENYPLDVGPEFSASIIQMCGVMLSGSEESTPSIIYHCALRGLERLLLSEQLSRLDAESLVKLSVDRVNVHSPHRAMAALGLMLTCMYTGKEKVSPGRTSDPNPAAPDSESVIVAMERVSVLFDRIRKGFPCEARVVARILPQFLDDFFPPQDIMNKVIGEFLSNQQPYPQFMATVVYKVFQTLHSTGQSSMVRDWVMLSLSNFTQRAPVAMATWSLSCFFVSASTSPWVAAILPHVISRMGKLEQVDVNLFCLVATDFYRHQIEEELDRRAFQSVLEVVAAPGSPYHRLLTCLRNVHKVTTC
An asterisk follows results filed as active; . = no result shown. Rows were chosen to be rich in hits. Some 3.6% of all compounds tested hit in one or more screens of this group. No stated cut-off is given here; in the data, active means inhibition above about 50%; inactive means the rest.

SMILES	Pf apPOL block	mHTT-CaM PPI inh
COc1ccccc1CN=Cc1[nH]c2ccc(Br)c(Cl)c2c1O	-9.3	71.0*
O=C(NCc1ccccc1F)C1Cc2ccccc2N2CCN(c3cnccn3)CC12 (stereo unspecified)	47.6	84.0*
O=C(NCCc1c[nH]c2ccccc12)C1CCN(c2ccncc2)CC1	-2.1	14.3
Cc1cc(/C=C2/C(=O)NC(=O)N(C)C2=O)c(C)n1-c1ccc(F)c(Cl)c1	-3.6	7.0
O=C1OCCN1C(=O)[C@H]1[C@H](c2ccc(Cl)cc2)C(c2ccccc2)=NN1c1ccccc1	-8.1	-9.4
CN1CCN(C2CC(=O)N(N(C)C)C2=O)CC1 (stereo unspecified)	0.8	-4.9
Fc1ccc(Nc2ncc3c(n2)CCN(Cc2ccc4c(c2)OCCO4)C3)cc1	-5.8	-6.8
CCC(=O)N1c2ccccc2N(S(=O)(=O)c2ccc(C)cc2)C1c1ccc(N(C)C)cc1 (stereo unspecified)	3.5	53.0*
CCn1c(-c2ccc(OC)c(F)c2)csc1=Nc1ccccc1	-2.9	72.0*
COc1ccc(N2CN=c3s/c(=C\c4cccc([N+](=O)[O-])c4)c(=O)n3C2)cc1	1.0	-2.0
O=C(c1ccccc1)N1N=C(C(F)(F)F)CC1(O)c1cccc([N+](=O)[O-])c1 (stereo unspecified)	-5.0	53.0*
COc1ccc(C(=O)N2CC3CC2CC3NS(=O)(=O)c2ccccc2)cn1 (stereo unspecified)	2.6	2.3
COc1ccccc1NC(=O)CSc1nc(-c2ccccc2)cn1-c1ccccc1OC	0.7	34.0
CCCCC(=O)NC(c1ccccc1Cl)c1cc([N+](=O)[O-])c2cccnc2c1O (stereo unspecified)	-9.9	100.0*
Cc1cccc(-n2ccnc2SCC(=O)Nc2ccccc2F)c1C	5.2	24.0
Cn1c2c(c(=O)[nH]c1=O)C(c1ccc(O)cc1)C1=C(N2)c2ccccc2C1=O (stereo unspecified)	8.7	19.0
COc1ccc(C2Oc3c(cc(Br)cc3OC)C=C2[N+](=O)[O-])cc1OC (stereo unspecified)	-3.1	72.0*
O=C1C(=O)N(Cc2cccc(Cl)c2)c2ccccc21	-5.9	93.0*
COc1ccc(Cl)cc1C(=O)Nc1nc2ccc(S(C)(=O)=O)cc2s1	0.9	1.0
CCOc1ccc(NC(=O)CSc2nc3[nH]ncc3c(=O)n2-c2ccc(C)cc2)cc1	-10.6	35.0
CN(C)C1=C(Nc2cccc(Cl)c2)C(=O)c2ccccc2C1=O	-4.1	57.0*
COc1cccc(CNC(=O)c2c[nH]n3c(=O)c(Cc4ccc(C)cc4)c(C)nc23)c1	-16.9	61.0*
CC(C)c1c(C(=O)N2CCN(C)CC2)c(C2CC2)nn1-c1ccccc1	-1.3	5.0
C=C1CCN([C@@H](CC(C)C)C(=O)N2CCOCC2)S(=O)(=O)c2ccccc21	-0.8	9.3
Cc1cc(Cl)ccc1N(CC(=O)Nc1ccc(F)cc1)S(C)(=O)=O	-5.3	-1.6
SMILES	Pf apPOL block	mHTT-CaM PPI inh
COc1ccc(NC(=O)c2c(-c3ccccc3Cl)noc2C)cc1Cl	-4.2	-15.0
CCOc1ccc(-c2c(C#N)c(N)n3c(nc4ccccc43)c2C#N)cc1OC	0.2	47.0
Cc1ccc(C(=O)N=C2SCCN2C(=O)c2ccc(C)s2)s1	0.2	87.0*
C#CCNC(=O)c1cc(-c2cccc(OC)c2)nn1C	-6.9	-2.3
CC/C(O)=C(/C#N)c1nc2ccccc2[nH]1	29.0	6.8
O=c1c(-c2ccccc2)coc2cc(OCc3ccc([N+](=O)[O-])cc3)ccc12	-7.8	2.0
CC1(C)CC(=O)c2c(oc3ccc(NS(=O)(=O)c4cccc([N+](=O)[O-])c4)cc23)C1	-0.8	5.0
Cc1ccc(N2CCN(Cc3nc(C(=O)NC4CC4)co3)CC2)cc1	-0.2	91.8*
Cc1noc(-c2cccs2)c1C(=O)N1CCC(Cc2ccccc2)CC1	1.7	71.2*
Cc1nc2ncccn2c1-c1csc(Nc2cccc([N+](=O)[O-])c2)n1	-14.0	-2.5
CC1CCN(C(=O)C2c3ccccc3CCN2CC(=O)NCc2cc(F)cc(F)c2)CC1 (stereo unspecified)	-6.3	11.5
O=C1OC(C(=O)NC2CCCCC2)Cc2ccccc21 (stereo unspecified)	5.8	-6.3
O=C(Cc1cccs1)N1CCCN(c2cc(-c3ccc4c(c3)OCO4)[nH]n2)CC1	-1.9	30.4
O=C1c2ccccc2NC(c2ccc(Cl)cc2Cl)N1O (stereo unspecified)	-4.1	32.0
O=C1S/C(=C\c2ccc(F)cc2)C(=O)N1CNc1cccc(Cl)c1	-4.2	21.0
Cn1c2c(c(=O)[nH]c1=O)C(c1ccc(OCc3ccccc3)cc1)C1=C(N2)c2ccccc2C1=O (stereo unspecified)	-93.5	86.0*
O=C1NN(c2ccc(Cl)c(Cl)c2)C(=O)/C1=C/c1ccc(O)c(O)c1	-1.3	73.0*
Cn1c(=O)[nH]c(=O)c2c1nc(N1CCOCC1)n2CC(O)COc1ccc(Cl)cc1Cl (stereo unspecified)	-4.6	-3.0
Oc1c(C=NCc2ccccc2Cl)[nH]c2ccc(Br)c(Cl)c12	-4.4	72.0*
COc1cc(OC)c(OC)cc1/C=C1/N=C(c2ccc(OC)c(OC)c2)OC1=O	-3.5	2.0
FC(F)(F)COc1nc(Cl)nc(Nc2ccccc2)n1	-4.0	86.0*
CCN1CCN(c2nc3c(c(=O)n(C)c(=O)n3C)n2Cc2ccccc2Cl)CC1	-15.4	-1.0
CC(=O)Nc1cc(I)cc(C(=O)O)c1	-2.7	-0.2
COc1cccc2cc(C(=O)Nc3nnc(Cc4ccc(Cl)s4)o3)oc12	-11.7	-7.8
COc1ccc(NC(=O)c2c(NC(C)=O)sc3c2CCCC3)c(OC)c1	-1.9	-0.7
SMILES	Pf apPOL block	mHTT-CaM PPI inh
CC(Cl)C(=O)Nc1cc(C(C)(C)C)nn1-c1ccc(Br)cc1 (stereo unspecified)	-2.5	-13.3
Cc1ccc(N2C=C(C(=O)N3CCCCC3)S(=O)(=O)c3ccccc32)cc1C	0.1	58.4*
CC(=Cc1ccccc1)C=C1SC(=S)N(C2CC(=O)N(CCCCCC(=O)O)C2=O)C1=O (stereo unspecified)	-94.5	53.2*
CNC(=O)N1CCCC(c2cccc(C(=O)N3CCN(c4cccc(Cl)c4)CC3)c2)C1 (stereo unspecified)	-7.0	97.7*
O=C1c2ccccc2C(=O)c2c1oc1c3c(ccc21)OCN(C1CCCCC1)C3	26.9	83.9*
CC(C)(C)N=C1Nc2ccccc2NC12CCCN(C(=O)NCc1ccco1)C2 (stereo unspecified)	3.6	29.9
Cc1ccc(N2CCC(NC(=O)c3ccc(F)cc3)C2=O)cc1C (stereo unspecified)	-2.3	-6.5
Cn1nc(-c2ccc(F)cc2)cc1C(=O)NCC#CCN1CCCC1	-6.5	-1.6
Cc1ccc(-c2ccc(CN3C(CC(C)C)C(=O)N(Cc4cn(CCC5OCCO5)nn4)CCS3(=O)=O)cc2)cc1 (stereo unspecified)	-12.8	22.8
CCC(=O)N1CCc2cc(S(=O)(=O)NCc3ccccn3)ccc21	-3.0	6.0
COc1ccc(C(NC(=O)C(C)C)c2ccc3cccnc3c2O)cc1 (stereo unspecified)	10.2	100.0*
